# Measured values from PubChem BioAssay AID504332 (National Center for Advancing Translational Sciences (NCATS), 2011).
# Among all 350,000 compounds or so, about 31,000 (8.9%) were called active. Entries that show only a call come without a potency. Another 15% or so got no clear call; they are omitted. The sample as a whole holds a higher share of actives than the screen did. A number with no mark means an inactive call. Calls follow the shape of the dose curve; as a rule, active = well fitted inhibition curve with a large enough effect; inconclusive = small, poorly fitted or top-dose-only effect; inactive = no such curve, though single readings can be large or run the other way.
# Biological target: Histone-lysine N-methyltransferase EHMT2 (Homo sapiens) (UniProt Q96KQ7)
# Assay: qHTS Assay for Inhibitors of Histone Lysine Methyltransferase G9a; also: nearly all actives have a fitted effect of over 75% in size
# Conditions: G9a H3K9 monomethylation, AlphaScreen, 2 h; series mostly up to 59 µM
# Outline: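 G9a (20 nM) preincubated 15 min RT with compounds, then 500 nM biotinylated H3K9 peptide and 20 uM SAM added; 2 h RT reaction. Monomethyl-H3K9 product detected by AlphaScreen with anti-H3K9me1 antibody, streptavidin donor and anti-rabbit IgG acceptor beads.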
# Potency is read from the fitted curve at half-maximal effect.
# Sequence of Histone-lysine N-methyltransferase EHMT2 (Homo sapiens) (Q96KQ7 913-1193 limits assumed): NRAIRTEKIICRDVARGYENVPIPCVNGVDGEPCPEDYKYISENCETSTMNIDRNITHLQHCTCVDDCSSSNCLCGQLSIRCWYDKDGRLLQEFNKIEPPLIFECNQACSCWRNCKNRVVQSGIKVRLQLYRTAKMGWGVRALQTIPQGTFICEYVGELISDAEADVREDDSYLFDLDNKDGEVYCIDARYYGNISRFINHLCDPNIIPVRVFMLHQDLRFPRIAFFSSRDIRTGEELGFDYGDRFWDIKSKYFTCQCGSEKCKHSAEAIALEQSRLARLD
Structure (SMILES),Potency,"activity, negative = inhibition"
CC(OC(=O)CNC(=O)c1cccc(F)c1)C(=O)NC1CCCCC1C (configuration not stated),inactive,
COc1cc(NC(=O)c2nn(-c3ccc(C)cc3)c(=O)c3c2c2ccccc2n3C)cc(OC)c1OC,inactive,
Cc1ccc(C)c(NC(=O)CCC(=O)NNC(=O)c2cccs2)c1,inactive,
CN1CCN(c2ncc3c(n2)CC(c2ccccc2F)CC3=O)CC1 (configuration not stated),inactive,
Fc1ccccc1N=C1Nc2cccc3cccc1c23,inactive,
Cc1ccc(Nc2nc(CSc3nnc(-c4ccncc4)n3-c3ccccc3C)cs2)cc1,44.7 µM (active),
N#C/C(=C/c1ccc(N2CCOCC2)o1)C(=O)N1CCOCC1,7.94 µM (active),
O=C(CCN1C(=O)C2C3C=CC(C3)C2C1=O)Nc1ccccc1F (configuration not stated),,-6.32% [at 102 µM]
Cc1ccc(NC(=O)CCCn2c(=O)c3cccn3c3ccccc32)cc1Cl,inactive,
CCOCCCN1C(=O)C2C(C(=O)Nc3ccc(OCC)cc3)C3C=CC2(O3)C1C(=O)NC1CCCCC1 (configuration not stated),inactive,
CCOc1ccc(NC(=O)CN(C)C(=O)c2c(C)noc2C)cc1OCC,inactive,
CCCC(=O)Nc1ccc(NC(=O)c2sc3ccccc3c2Cl)cc1,inactive,
COc1ccc(-n2ccn(CC(=O)Nc3ccc(C)c(C)c3)c(=O)c2=O)cc1OC,inactive,
Cc1ccc(OCC(=O)Nc2nnc(-c3ccco3)s2)cc1,inactive,
CCc1ccc(NC(=O)CN2CCSc3ccc(S(=O)(=O)N4CCCC4)cc32)cc1,inactive,
Cc1ccc2nc(-c3ccncc3)cc(C(=O)Nc3ccncc3)c2c1,inactive,
Cc1ccccc1C(=O)Nc1nnc(S(=O)(=O)N(C)c2ccc(Cl)cc2)s1,inactive,
COc1cccc(NC(=O)CC2C(=O)NCCN2C(=S)Nc2ccc(F)cc2)c1 (configuration not stated),,-29.9% [at 102 µM]
COc1cccc(/C=C/C(=O)OCC(=O)N2CCCc3ccccc32)c1,inactive,
CCOC(=O)C1=C(c2ccccc2)NC(=S)NC1c1ccc(Cl)cc1 (configuration not stated),,-11.4% [at 12.7 µM]
COCCN1C(=O)N[C@@H](c2ccccc2)C(C(=O)OC)=C1C,inactive,

Structure (SMILES),Potency,"activity, negative = inhibition"
Cc1onc(-c2ccc(F)cc2F)c1C(=O)Nc1cccc(C(F)(F)F)c1,inactive,
Cc1cccc(-n2ccnc2SCC(=O)Nc2cccc3ccccc23)c1C,12.6 µM (active),
C=CCNC(=S)NNC(=O)c1cc(Cl)ccc1OC,inactive,
Cc1ccc(C(=O)NNC(=O)c2ccncc2)cc1S(=O)(=O)N1CCCCC1,inactive,
O=C(Nc1cccc2ccccc12)N1CCN(Cc2ccc3c(c2)OCO3)CC1,,2.38% [at 12.7 µM]
CCOc1ccc(-c2cc3nc(C4CCN(C(=O)OC(C)(C)C)CC4)c(C(=O)Nc4ccc(C(=O)OC)cc4)cn3n2)cc1,inactive,
O=C(CN1C(=O)COc2ccccc21)Nc1ccc(F)cc1,31.6 µM (active),
Cc1ccc(/C=C2/SC(=S)N(CCC(=O)NCCCN3CCOCC3)C2=O)cc1,inactive,
O=C(Nc1cccc2cccnc12)c1cccc(Cl)c1,inactive,
COCCN(Cc1ccco1)C(=O)Cn1ncc2c([nH]c3ccccc32)c1=O,inactive,
COc1ccc(S(=O)(=O)N(C)CC(=O)N2CCCC2)cc1,,-6.5% [at 102 µM]
Cn1c(=O)c2c(nc(NCCc3ccccc3)n2Cc2ccccc2Br)n(C)c1=O,inactive,
CCOC(=O)C1=C(C)Nc2sc(C(=O)c3ccc(Br)cc3)c(N)c2C1c1ccc(C(=O)OC)cc1 (configuration not stated),,0.599% [at 12.7 µM]
O=C(COc1coc(CN2CCN(c3ccccc3)CC2)cc1=O)Nc1ccccc1F,inactive,
O=C(c1cccs1)N1CCN(Cc2ccc3c(c2)OCO3)CC1,56.2 µM (active),
CC(C)N1C(=O)C2C(C(=O)NC3CCCCC3)C3C=CC2(O3)C1C(=O)NC1CCCC1 (configuration not stated),inactive,
COc1ccc(OCc2nnc3n2N=C(c2ccccc2)C(CC(=O)O)S3)cc1 (configuration not stated),1.58 µM (active),
O=C(COC(=O)c1ncc(Cl)c(Cl)c1Cl)NNC(=O)c1ccccc1,inactive,
COC(=O)c1sc(=S)n(-c2ccc(Cl)cc2)c1C,inactive,
O=S(=O)(NCCCN1CCOCC1)c1ccc(F)c(Cl)c1,,27% [at 12.7 µM]
CCCCNC(=O)CCNC(=O)c1ccc(C(C)(C)C)cc1,,-0.948% [at 102 µM]

Structure (SMILES),Potency,"activity, negative = inhibition"
COc1ccc(Cn2c(=O)n(-c3ccccc3C)c(=O)c3c4c(sc32)CN(C(C)=O)CC4)cc1,inactive,
COc1cccc(NC(=O)CN(C)CC(=O)Nc2ccc3c(c2)CCC3)c1,,-6.51% [at 102 µM]
O=C(N/N=C/c1ccc(O)c2ccccc12)c1cccnc1,inactive,
COc1ccc(C(=O)CSc2c(C(C)C)cnc3c2c(=O)n(C)c(=O)n3C)cc1,inactive,
O=C(CN1C(=O)S/C(=C\c2ccccc2Cl)C1=O)NC1C=CS(=O)(=O)C1 (configuration not stated),inactive,
O=C(Cn1c[n+](CC(=O)c2ccc([N+](=O)[O-])cc2)cn1)c1ccc([N+](=O)[O-])cc1,inactive,
O=C(NCC(c1ccco1)N1CCc2ccccc2C1)c1ccccc1Cl (configuration not stated),inactive,
COc1ccc(S(=O)(=O)Nc2ccc(O)c(Sc3nc4ccccc4s3)c2)cc1,4.47 µM (active),
COc1ccc(S(=O)(=O)NCCSc2nnnn2-c2ccccc2)cc1,inactive,
Cc1ccccc1-n1nc(C)c2cc(C(=O)NC3CC3)sc21,79.4 µM (active),
CCOc1ccc(S(=O)(=O)NCCC(=O)NCC2CCCO2)cc1 (configuration not stated),,28.8% [at 12.7 µM]
CCn1cc(C(=O)NCCCN2CCCCCC2)c(=O)c2cc(S(=O)(=O)N3CCc4ccccc4C3)ccc21,31.6 µM (active),
CC(OC(=O)CN1C(=O)COc2ccccc21)C(=O)NCc1ccc(F)cc1 (configuration not stated),,-0.855% [at 102 µM]
O=C(CNS(=O)(=O)c1ccccc1)N1CCN(C(=O)c2ccco2)CC1,inactive,
Cc1cc(C(=O)OC(C)C(=O)Nc2cccc(S(=O)(=O)N3CCOCC3)c2)c(C)o1 (configuration not stated),inactive,
CCOc1ccccc1CNCc1c(C(=O)O)c(C)n(Cc2ccc(C)cc2)c1C,inactive,
COc1ccc(N2C(=O)C3C(C2=O)C(C(=O)c2ccccc2)N2CCCC32)cc1 (configuration not stated),10 µM (active),
CC(C)N(C(=O)Cn1c(SCC(=O)N2CCN(c3ccccc3)CC2)nc2ccccc21)C(C)C,inactive,
CC(CC(=O)N1CCN(c2ccccc2)CC1)c1ccccc1 (configuration not stated),inactive,
CCCn1c(SCC(=O)c2ccc3c(c2)OCCO3)nnc1C(C)C,44.7 µM (active),
